Active and inactive are the calls of the source. Cut-off read from the data, not from the text of the source: active = fold change mostly below about -2 (no sharp cut-off); inactive = mostly above about -1.8.
Test: modulation of TERT promoter-driven luciferase – cell-based, luciferase reporter, human, primary screen (AID 1259240)
Conditions: A2780 TERT promoter luciferase reporter, 16 h; at 20 µM, fold versus average of vehicle-only wells

outcome, active:
O=c1oc2cc(O)ccc2cc1-c1nnc(Nc2ccccc2)s1

outcome, inactive:
Oc1oc(-c2ccccc2)nc1C=Nc1ccc(Cl)c2cccnc12
Cc1ccc(C2C3=C(CC(C)(C)CC3=O)Nc3ncnn32)cc1 (stereo not given)

Fold change, active:
CC(=O)c1cccc(Nc2nc(-c3c(C)nc4cc(C)ccn34)cs2)c1 -2.84
COc1ccc2c(c1)NC(=O)C2(O)C(F)(F)F (stereo not given) 2.17
O=C1N=C(N2CCOCC2)S/C1=C1\C(=O)N(Cc2ccccc2)c2ccccc21 -2.02

Fold change, inactive:
Cc1nc2c(-c3ccc(F)cc3)c(C)nn2c(C)c1CCC(=O)NCc1ccc2c(c1)OCO2 1.02
CC(C)Cc1nnc(NC(=O)CSc2ncn[nH]2)s1 -1.25
NC(=O)c1c(NC(=O)c2csc3c2CCCC3)sc2c1CCCC2 -1.89
O=C(NCCCN1CCCCC1)C1CCC(CNS(=O)(=O)c2cccc3nsnc23)CC1 (stereo not given) -1.15
CCN1C(=O)C(O)(CC(=O)c2ccc3c(c2)OCCO3)c2ccccc21 (stereo not given) -1.17
Cc1cc(C)c(C#N)c(SCC(=O)Nc2nc(-c3ccccc3)ns2)n1 -1.27
CC1CCOC2(O1)C(=O)N(CN1CCN(c3cccc(Cl)c3)CC1)c1ccccc12 (stereo not given) -1.15
Cn1c2ccccc2c2cnn(CC(=O)NCCc3c[nH]c4ccccc34)c(=O)c21 1.23
CC1CCC(NC(=O)Cn2c(=O)c(C(F)(F)F)nc3ccccc32)CC1 (stereo not given) -1.07
Cc1c(NC(=O)Nc2cccc(C#N)c2)c(=O)n(-c2ccccc2)n1C -1.39
CCN1CCN(C(=O)C2CCN(S(=O)(=O)c3ccc4c(c3)oc(=O)n4C)CC2)CC1 -1.05
CCOc1ccc(C2CC(=O)Nc3cc4c(cc32)OCO4)cc1Cl (stereo not given) -1.12
CN(CC(=O)NCc1ccco1)S(=O)(=O)c1ccc2c(c1)CCC(=O)N2 -1.35
CCOc1ccc(OCC)c(NC(=O)C2CCCN(S(=O)(=O)c3cnc[nH]3)C2)c1 (stereo not given) 1.05
CN(CC(=O)NCc1ccco1)S(=O)(=O)c1ccc2c(c1)c(=O)n(C)c(=O)n2C -1.15
COc1cc2[nH]c(C)cc(=O)c2cc1OC 1.12
Cc1cc(NC(=O)c2cc3c(s2)-c2ccccc2S(=O)(=O)C3)no1 1.14
COc1cc(-c2nc3s/c(=C\c4ccccc4Br)c(=O)n3n2)cc(OC)c1OC 1.02
O=C(Nc1cccc(C(F)(F)F)c1)Nc1ccc2snnc2c1 -1.55
COC(=O)CCn1nc(-c2ccc(Cl)cc2)c2ccccc2c1=O -1.07
COC(=O)c1ccc(-c2nn(C)c(=O)c3ccccc23)cc1 -1.09
c1ccc(COc2ccc(Oc3nc(N4CCOCC4)nc(N4CCOCC4)n3)nn2)cc1 -1.03
Cc1ccc(-c2cc(N)n(S(=O)(=O)c3cccc([N+](=O)[O-])c3)n2)cc1 1.05
O=C(Nc1ccc(F)c(F)c1)C1CCCN1S(=O)(=O)c1cccc2nsnc12 (stereo not given) -1.3
CCOC(=O)C1=C(CS(=O)(=O)c2ccccc2)NC(=O)NC1c1cc(OC)c(OC)cc1OC (stereo not given) 1.83
CCOC(=O)Cc1nnc2c(Nc3ccccc3Cl)nc3nonc3n12 -1.8
CCOC(=O)CSc1n[nH]c(N)n1 -1.02
CCOCCCNc1nc2c(-c3ccccc3)nnn2c2ccccc12 1.12
O=C1OC(Nc2ccc(F)cc2)c2ccccc21 (stereo not given) -1.21
S=c1nc(-c2ccccc2)n(CCCn2ccnc2)c2c1CCCC2 1.02
CCOC(=O)Cn1c(=O)oc2cc(S(=O)(=O)N3CCCC3)ccc21 -1.16
CSc1cccc(NC(=O)C2CCN(S(=O)(=O)c3ccc4c(c3)oc(=O)n4C)CC2)c1 -1.36
O=C(Nc1ccc2snnc2c1)Nc1ccccc1Cl -1.86
COc1ccc(Nc2nc(N)nc(CSc3nccn3C)n2)cc1 1.57

Reference: PubChem BioAssay AID1259240 (Keith Lab, Institute of Cancer Science, University of …, 2017)
